{"source": "PubChem BioAssay AID2291", "about": "(The Scripps Research Institute Molecular Screening Center, 2010)", "note": "The whole screen tested about 16,000 compounds, of which about 75 (0.5%) were called active. This is one part of a sample in which actives are shown more often than they occur. No stated cut-off is given here; in the data, active means inhibition above about 30%; inactive means the rest.", "data": [{"biological_target": "Protein phosphatase methylesterase 1 (Homo sapiens) (UniProt Q9Y570)", "sequence (Q9Y570 whole entry, looked up)": "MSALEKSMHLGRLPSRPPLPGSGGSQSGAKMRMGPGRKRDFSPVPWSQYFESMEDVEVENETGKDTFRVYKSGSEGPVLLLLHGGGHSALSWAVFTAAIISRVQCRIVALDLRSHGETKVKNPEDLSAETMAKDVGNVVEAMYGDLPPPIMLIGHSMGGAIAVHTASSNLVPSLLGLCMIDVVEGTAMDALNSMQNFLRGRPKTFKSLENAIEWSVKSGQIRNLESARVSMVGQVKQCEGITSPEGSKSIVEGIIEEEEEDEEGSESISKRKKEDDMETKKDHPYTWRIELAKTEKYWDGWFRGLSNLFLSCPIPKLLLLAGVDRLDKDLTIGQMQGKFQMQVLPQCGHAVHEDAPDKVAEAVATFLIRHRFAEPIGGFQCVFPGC", "assay": "inhibitors of human PME-1 in Maybridge library (AID 2291)", "settings": "recombinant PME-1, FP-Rh probe fluorescence polarization; at 9 µM; hits give high values", "values": [{"smiles": "O=S(=O)(Oc1cccc(C(F)(F)F)c1)c1cc(S(=O)(=O)c2ccccc2)cs1", "inhibition": "-3.1% (inactive)"}, {"smiles": "CCOC(=O)NC(=O)/C(=C/NCc1cccs1)C(=O)OCC", "inhibition": "0.233% (inactive)"}, {"smiles": "O=S(=O)(c1ccc2c(c1)OCCO2)N1CCN(c2ccc(C(F)(F)F)cn2)CC1", "inhibition": "27.1% (inactive)"}, {"smiles": "NC(=S)N/N=C\\Cc1nnnn1-c1ccc(Cl)cc1", "inhibition": "1.94% (inactive)"}, {"smiles": "NNC(=O)c1ccc(Cl)cc1Cl", "inhibition": "15.5% (inactive)"}, {"smiles": "NC(=NC(=O)CCn1c(=O)oc2ccccc21)c1cc(Cl)cc(Cl)c1", "inhibition": "-1.92% (inactive)"}, {"smiles": "NC(=O)c1cccc2c1OCCO2", "inhibition": "6.89% (inactive)"}, {"smiles": "COc1cc(CC/C(C)=N/O)ccc1O", "inhibition": "3.22% (inactive)"}, {"smiles": "O=C(CN1C(=O)/C(=C/c2ccccc2Cl)N=C1c1ccccc1)c1ccccc1", "inhibition": "-14% (inactive)"}, {"smiles": "O=C(O)CSC(SCC(=O)O)c1ccc2c(c1)OCO2", "inhibition": "-0.753% (inactive)"}, {"smiles": "CC1=CC(=O)C(CCC2=CC(=O)C(C)=CC2=O)=CC1=O", "inhibition": "-5.46% (inactive)"}, {"smiles": "COC(=O)c1cc(S(=O)(=O)NCc2csc(-c3cccs3)n2)oc1C", "inhibition": "-1.1% (inactive)"}, {"smiles": "N#Cc1cccnc1NNC(=O)c1ccccc1C(=O)O", "inhibition": "-1.06% (inactive)"}, {"smiles": "CSc1nc(N)nc2nc[nH]c12", "inhibition": "-1.11% (inactive)"}, {"smiles": "COc1ccccc1C1CCN(c2ccc([N+](=O)[O-])cn2)CC1", "inhibition": "3.68% (inactive)"}, {"smiles": "CCOC(=O)c1c(-c2ccco2)csc1NC(=O)Nc1ccc(Cl)cc1", "inhibition": "-41.9% (inactive)"}, {"smiles": "OCCNc1nc2ccccc2[nH]1", "inhibition": "-2.41% (inactive)"}, {"smiles": "O=C(Nc1ccccc1-c1ccccc1)c1cccs1", "inhibition": "-1.11% (inactive)"}, {"smiles": "Cc1cc2nsnc2cc1Cl", "inhibition": "0.257% (inactive)"}, {"smiles": "CCCN(CCC)S(=O)(=O)c1ccc(C(=O)O/N=C(\\C)c2ccccc2O)cc1", "inhibition": "0.391% (inactive)"}, {"smiles": "O=C(Nc1ccc(OCc2ccccc2)cc1)OCC1CN(Cc2ccccc2)CCO1", "note": "(stereo unspecified)", "inhibition": "5.09% (inactive)"}, {"smiles": "COCCOc1ccc(NC(=S)N2CCOCC2)cc1", "inhibition": "-0.885% (inactive)"}, {"smiles": "CCOC(=O)c1c(NC(=S)Nc2ccccc2)sc2c1CCN(C)C2", "inhibition": "-2.27% (inactive)"}, {"smiles": "Cn1cnc([N+](=O)[O-])c1N1CCN(C(c2ccccc2)c2ccccc2)CC1", "inhibition": "0.986% (inactive)"}, {"smiles": "CC(C)(C)c1cc(C(=O)N/N=C/c2ccc([N+](=O)[O-])s2)n[nH]1", "inhibition": "4.23% (inactive)"}, {"smiles": "CN(Cc1nnc(-c2ccc3ccccc3c2)o1)c1nnc(C(F)(F)F)s1", "inhibition": "3.28% (inactive)"}, {"smiles": "COC(=O)c1ccccc1-c1c2ccc(=O)cc-2oc2cc(O)ccc12", "inhibition": "61.2% (active)"}, {"smiles": "CCOC(=O)C(=CNc1cc(C(F)(F)F)ccc1NCc1ccccc1)C(=O)OCC", "inhibition": "1.63% (inactive)"}, {"smiles": "CC(C)S(=O)(=O)/C(C#N)=C/c1ccccc1OC(F)(F)F", "inhibition": "2.58% (inactive)"}, {"smiles": "CC(=O)OC1=CCC2C3CC[C@@]4(C)CC(OC(C)=O)CCC4(C)C3C(OC(C)=O)CC12C", "note": "(stereo partly specified)", "inhibition": "-6.54% (inactive)"}, {"smiles": "Fc1cccc(Cl)c1CN1CCN(c2ncnc3scc(-c4cccs4)c23)CC1", "inhibition": "-3.44% (inactive)"}, {"smiles": "Cc1ccc(NC(=S)C(C#N)C(=O)N2CCCC2)c(C)c1", "note": "(stereo unspecified)", "inhibition": "-4.1% (inactive)"}, {"smiles": "CSC(=Nc1ccccc1C(F)(F)F)N1CCCC1", "inhibition": "-2.33% (inactive)"}, {"smiles": "CCOC(=O)N/N=C(\\C)c1cccc(NC(C)=O)c1", "inhibition": "-0.548% (inactive)"}, {"smiles": "NC(=O)C1CCN(CC(O)CSc2ccc(F)cc2)CC1", "note": "(stereo unspecified)", "inhibition": "0.714% (inactive)"}, {"smiles": "Clc1ccc(-c2csc(-c3cnccn3)n2)s1", "inhibition": "-1.61% (inactive)"}]}]}
